Drawing on PubChem BioAssay, this text covers z-score for 14 compounds.

The nature of experiment [1]: compound effects on lung adenocarcinoma cell viability – A549, calcein-AM fluorescence, 48 h, basal, profiling panel (AID 1162). As to conditions: higher = more signal.
Experiment [2] can be described thus: compound effects on differentiated 3T3-L1 adipocyte viability – cell-based, 3T3-L1 adipocytes, calcein-AM fluorescence, 48 h, basal, profiling panel (AID 1163). As to conditions: 3T3-L1 adipocytes viability, higher = more signal.
A short description of experiment [3]: compound effects on hepatocellular carcinoma cell viability – HepG2, calcein-AM fluorescence, 48 h, basal, profiling panel (AID 1164). As to conditions: higher = more signal.
A short description of experiment [4]: compound effects on multiple myeloma cell viability – MM1S, calcein-AM fluorescence, 48 h, basal, profiling panel (AID 1165).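 Also: viability of MM1S multiple myeloma cells under basal unstimulated conditions.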 The following applies: higher = more signal.
Experiment [5] in a line: calcein-AM signal in unstimulated myeloma cells – cell-based, calcein-AM fluorescence, 48 h, PK04 Diversity Set, profiling panel (AID 1166).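 Also: cells grown under basal conditions without added stimulus.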 As to conditions: RPMI8226 myeloma viability, higher = more signal.
Experiment [6] in a line: JC-1 mitochondrial signal, unstimulated HepG2 cells – cell-based, JC-1 fluorescence, 24 h, 100 nL compound, profiling panel (AID 1167). As to conditions: HepG2 mitochondrial potential, higher = more signal.
A short description of experiment [7]: JC-1 mitochondrial signal, unstimulated adipocytes – cell-based, JC-1 fluorescence, 3T3-L1 adipocytes, 24 h, 100 nL compound, profiling panel (AID 1168). The following applies: JC-1 mitochondrial fluorescence, higher = more signal, called active from +8 up or from −8 down.
Experiment [8] in a line: JC-1 mitochondrial signal, unstimulated myeloma cells – cell-based, JC-1 fluorescence, RPMI8226, 24 h, 100 nL compound, profiling panel (AID 1169). As to conditions: JC-1 mitochondrial potential fluorescence, higher = more signal.
The nature of experiment [9]: JC-1 mitochondrial signal, unstimulated MM1S myeloma – cell-based, JC-1 fluorescence, 24 h, 100 nL compound, profiling panel (AID 1170). The following applies: MM1S mitochondrial potential, higher = more signal.
Experiment [10] can be described thus: resazurin metabolic signal in A549 cells – cell-based, resazurin fluorescence, 24 h, PK04 Diversity Set, profiling panel (AID 1171). The following applies: A549 viability, higher = more signal, called active from +8 up or from −8 down.

Activity calls are given as the source filed them.
Also: test concentration not given here.

With `COCCOC(=O)N1C(=O)[C@@]2(c3cc(C#CC4(O)CCCCCC4)ccc31)[C@H](c1ccc(O)cc1)N1[C@H](c3ccccc3)[C@H](c3ccccc3)OC(=O)[C@H]1[C@@H]2C(=O)Nc1nc2ccccc2s1`, the z-score in experiment [1] is 0.3; in experiment [2], 0.974; in experiment [3] it was 0.702; in [4] it was -1.55; in experiment [5], -1.47; in [6], -2.78. Besides, the z-score in experiment [7] is -1.11 (inactive); in experiment [8], -0.876; in experiment [9], 0.18; in [10], -0.006 (inactive).

Consider `CCCCC(O)C1C=CC2C(=O)N(c3ccccc3)C(=O)C2N1Nc1ccccc1F` (stereo not given), for which the z-score in experiment [1] is -0.0693; in [2] it was -0.767; in experiment [3], 0.297; in [4] it was 0.447; in experiment [5] it was -0.812; in [6] it was -1.75. In addition, the z-score in experiment [7] was -0.935 (inactive); in experiment [8] it was -0.425; in [9], -0.444; in experiment [10] it was -0.684 (inactive).

On to `CCCCCN1CC=CC23O[C@@H]4/C=C\CCCOC(=O)C4[C@H]2C(=O)N(CCCO)[C@@H]3C1=O` (stereo not given in full), for which the z-score in [1] is -0.335; in experiment [2], 1.65; in experiment [3], -0.495; in experiment [4] it was 0.759; in experiment [5], 0.424; in experiment [6], -0.472. Moreover, the z-score is -0.0755 (inactive) in experiment [7], 0.362 in experiment [8], 0.286 in experiment [9] and 0.937 (inactive) in experiment [10].

As for `CC(C)(C)OC(=O)CC[C@@]1(C(N)=O)N=C(c2ccc(OCCCO)cc2)O[C@@H]1c1ccccc1`, the z-score was 0.298 in [1]; -0.0721 in experiment [2]; 0.105 in experiment [3]; 0.0092 in experiment [4]; 0.658 in experiment [5]; -0.318 in experiment [6]. Further, the z-score in experiment [7] is -0.191 (inactive); in [8] it was 0.919; in experiment [9] it was -0.0322; in experiment [10], 0.293 (inactive).

Turning to `CO[C@H]1O[C@H](CO)[C@@H](OC(=O)Nc2ccc(Br)cc2)[C@H](OC(=O)c2cc3ccccc3[nH]2)[C@H]1OC(=O)c1cc2ccccc2[nH]1`, the z-score was -2.49 in experiment [1]; 0.266 in experiment [2]; -2.58 in [3]; -3.23 in experiment [4]; -3.2 in [5]; -2.38 in [6]. Also, the z-score was 2.37 (inactive) in [7], -0.589 in experiment [8], -0.634 in experiment [9] and -5.8 (inactive) in [10].

`COCCOC(=O)N1C(=O)[C@@]2(c3cc(C#CC4=CCCCC4)ccc31)[C@H](C(N)=O)[C@H]1C(=O)O[C@H](c3ccccc3)[C@H](c3ccccc3)N1[C@@H]2c1ccc(OCCO)cc1`: the z-score in experiment [1] was -0.0731; in experiment [2] it was -0.605; in [3], 0.575; in experiment [4], -2.37; in experiment [5], -2.99; in [6] it was -2.31. Besides, the z-score was 1.22 (inactive) in [7], -0.799 in [8], -1.82 in [9] and -2.15 (inactive) in experiment [10].

As to `CCCN1C(=O)[C@]2(CCS(=O)(=O)c3ccccc3)N=C(c3ccc(OCCCO)cc3)O[C@@H]2c2ccccc21`, the z-score is 1.27 in experiment [1]; 1.86 in experiment [2]; -0.801 in experiment [3]; 0.0361 in experiment [4]; -1.97 in experiment [5]; 0.28 in experiment [6]. Moreover, the z-score in experiment [7] was -0.494 (inactive); in experiment [8], -0.917; in [9] it was -1.28; in experiment [10], -1.57 (inactive).

In the case of `COc1cc2c(cc1OC)CN(C(=O)[C@@H]1[C@H]3C(=O)O[C@H](c4ccccc4)[C@H](c4ccccc4)N3[C@H](c3ccc(O)cc3)[C@@]13C(=O)Nc1ccc(C#CC4(O)CCCCCC4)cc13)CC2`, the z-score in [1] was 0.192; in experiment [2] it was 0.284; in experiment [3], 1.37; in [4], 0.132; in experiment [5], -0.0905; in experiment [6], -0.769. In addition, the z-score in experiment [7] was -0.771 (inactive); in experiment [8], -0.767; in experiment [9], -0.401; in experiment [10], 1.05 (inactive).

Turning to `CCOC(=O)[C@H]1C/C=C/C[C@H](C(=O)OCC)C(=O)O[C@H]2[C@@H](OC)O[C@H](CO)[C@@H](OC(=O)Nc3ccc(C#N)cc3)[C@@H]2OC1=O`, the z-score in experiment [1] is -2.47; in [2], 1.37; in experiment [3] it was -4.91; in [4], -3.15; in [5], -4.11; in [6] it was -2.79. In addition, the z-score in experiment [7] is 1.14 (inactive); in [8], -0.975; in experiment [9], -2.11; in experiment [10], -4.98 (inactive).

On to `COc1ccc(C(=O)Nc2ccc(CN3C(=O)[C@@]4(O[C@@H](CCO)[C@H]([Si](C)(C)c5ccc(OC)cc5)[C@H]4C)c4ccccc43)cc2)cc1`, for which the z-score in experiment [1] was -4.06; in experiment [2], -0.736; in [3], -4.64; in experiment [4], -2.64; in [5] it was -4.32; in [6], -2.53. The z-score in [7] is 1.16 (inactive); in experiment [8], -1.12; in [9], -2.2; in experiment [10] it was -3.84 (inactive).

`CN1C(=O)C2C=CC(C(O)C3CC=CCC3)N(NC(=O)OC(C)(C)C)C2C1=O` (stereo not given): the z-score was 0.414 in experiment [1]; -0.61 in experiment [2]; -0.622 in experiment [3]; -0.0764 in [4]; -0.291 in [5]; -1.58 in [6]. The z-score is -0.493 (inactive) in [7], 0.295 in experiment [8], -0.121 in experiment [9] and -0.111 (inactive) in [10].

Take `O=C1O[C@H](c2ccccc2)[C@H](c2ccccc2)N2[C@H]1[C@@H](C(=O)O)[C@]1(C(=O)Nc3ccc(C#CCCO)cc31)[C@H]2c1ccc(O)cc1`: the z-score is 1.46 in [1]; 0.339 in experiment [2]; -0.215 in [3]; 0.536 in experiment [4]; 0.858 in experiment [5]; -0.308 in experiment [6]. The z-score in [7] is -0.395 (inactive); in experiment [8] it was -0.896; in [9], -0.565; in experiment [10] it was 1.52 (inactive).

Consider `COC(=O)C(CC#Cc1ccc2c(c1)[C@]1(C(=O)N2)[C@H](c2ccc(O)cc2)N2[C@H](c3ccccc3)[C@H](c3ccccc3)OC(=O)[C@H]2[C@@H]1C(=O)Nc1nc2ccccc2s1)C(=O)OC`, for which the z-score in [1] is 1.37; in experiment [2] it was 0.72; in [3], 1.47; in [4], 0.247; in experiment [5] it was -1.65; in [6], -1.44. Besides, the z-score in experiment [7] was -0.719 (inactive); in experiment [8] it was -0.712; in experiment [9], 0.422; in experiment [10], -0.351 (inactive).

Turning to `NCCCCCNC(=O)[C@@H]1C[C@@H]2C(=O)N[C@@H](Cc3ccccc3)C(=O)N2[C@@H]1c1cccc(OCCO)c1`, the z-score in [1] was -0.349; in [2] it was 0.512; in [3], -0.442; in [4], 0.143; in experiment [5], -0.371; in experiment [6] it was -1.04. Further, the z-score in [7] is -0.684 (inactive); in experiment [8], -0.0752; in experiment [9], 0.894; in experiment [10], -0.403 (inactive).
